Assay outcomes: PubChem, National Center for Advancing Translational Sciences (NCATS)
In the library only some 7.2% were active in any assay of this set; here they are far more common.
NPR1 antag = Natriuretic polypeptide receptor (hNpr1) antagonism - Primary qHTS; actives 1.6% (n = 76,000); HEK293 hNpr1 GloSensor cGMP, ANP-stimulated luminescence; Potency, µM (highest dose often 46.3 µM), for inactives: top-dose activity change, negative = inhibition, usual class: inhibitors; calls by dose curve; also: % is scaled to controls: 0 for no effect and ±100 for the full control effect; nearly all actives have a fitted effect of over 60% in size
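Compound pre-incubated 30 min at room temperature on GloSensor-loaded HEK293 cells stably carrying hNpr1 and the pGS-40F cGMP biosensor. Stimulation uses hNppA at 0.1 nM final; luminescence is taken at baseline and 20 min post-agonist.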
HEK cytotox = Cytotoxic Profiling in HEK 293 Cell Line of Diverse Libraries Using Quantitative High-Throughput Screening. Potency, µM (series often up to 115 µM), for inactives: at the top dose activity change, negative = cytotoxicity, hits mostly inhibitors. actives 6.6% (n = 94,000). HEK 293 viability, ATP luminescence (CellTiter-Glo), 48-72 h; also: % is scaled to controls: 0 for no effect and ±100 for the full control effect; nearly all actives have a fitted effect of over 60% in size
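Read-out: CellTiter-Glo ATP luminescence. Cells: HEK 293, 250 cells/well. Exposure: 48 or 72 hr, 37 degree Celsius.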
HEK293 viab = GF-AFC viability counterscreen for inhibitors of alpha-synuclein gene (SNCA) expression; Potency, µM (series often up to 57.1 µM), for inactives: at the highest dose activity change, negative = cytotoxicity, most hits filed as cytotoxic; actives 0.12% (n = 150,000); HEK-293-SNCA-luc viability, GF-AFC fluorescence, 24 h;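 also: 0% = DMSO-treated cells and -100% = medium-only wells without cells; nearly all actives have a fitted effect of over 30% in size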
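HEK-293-SNCA-luc cells (1500/well) plated 24 h, then exposed 24 h to a dilution series; GF-AFC added 30 min at 37C, fluorescence 405/540 nm; normalised to medium-only and DMSO wells, Hill fit.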
SNCA expr inhib = Primary qHTS assay for inhibitors of alpha-synuclein gene (SNCA) expression | HEK-293 SNCA-luciferase knock-in, luminescence, 24 h | Potency, µM (doses to about 57.2 µM), without a hit: at the highest dose activity change, negative = inhibition, hits mostly inhibitors | actives 0.17% (n = 140,000);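 also: plate controls were DMSO cells for no effect and cell-free wells for full effect; nearly all actives have a fitted effect of over 45% in size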
FLuc inh = Firefly luciferase inhibition profiling of diverse chemical library using quantitative high-throughput screening; purified P. pyralis luciferase, luminescence, biochemical; actives 2.5% (n = 76,000); Luciferin 4-monooxygenase (Photinus pyralis), P08659; Potency, µM (top dose mostly 115 µM), hits mostly inhibitors; also: % is scaled to controls: 0 for no effect and ±100 for the full control effect; nearly all actives have a fitted effect of over 65% in size
Target sequence (P08659 whole entry, looked up): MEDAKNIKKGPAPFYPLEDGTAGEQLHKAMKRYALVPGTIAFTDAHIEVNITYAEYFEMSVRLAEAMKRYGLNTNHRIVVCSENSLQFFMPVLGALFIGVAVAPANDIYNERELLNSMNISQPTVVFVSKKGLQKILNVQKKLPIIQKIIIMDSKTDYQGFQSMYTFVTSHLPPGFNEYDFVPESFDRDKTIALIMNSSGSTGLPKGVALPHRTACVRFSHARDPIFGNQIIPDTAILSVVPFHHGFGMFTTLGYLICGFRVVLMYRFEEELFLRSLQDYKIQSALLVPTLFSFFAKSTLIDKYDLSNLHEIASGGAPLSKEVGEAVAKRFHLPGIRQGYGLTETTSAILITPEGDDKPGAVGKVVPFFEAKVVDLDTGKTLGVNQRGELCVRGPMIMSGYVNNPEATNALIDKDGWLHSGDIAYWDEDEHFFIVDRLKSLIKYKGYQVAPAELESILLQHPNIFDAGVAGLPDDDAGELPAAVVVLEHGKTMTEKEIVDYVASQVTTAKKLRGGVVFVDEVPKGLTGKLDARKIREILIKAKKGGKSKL
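Purified P. pyralis luciferase (10nM final) in 50mM Tris acetate pH 7.5, 10mM Mg acetate, 0.01% Tween-20, 0.05% BSA with 10uM D-luciferin and 10uM ATP. Compounds titrated qHTS. Luminescence imaged on CCD.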
3T3 cytotox = Cytotoxic Profiling in NIH 3T3 Cell Line of Diverse Libraries Using Quantitative High-Throughput Screening; actives 4.3% (n = 94,000); Potency, µM (highest dose often 96.7 µM), inactives show at the highest dose activity change, negative = cytotoxicity, actives largely listed as inhibitors; AID 1345082, 2018; NIH 3T3 viability, CellTiter-Glo ATP luminescence, 48-72 h; also: % is scaled to controls: 0 for no effect and ±100 for the full control effect; nearly all actives have a fitted effect of over 55% in size
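Cytotoxicity is measured as loss of cellular ATP: NIH 3T3 cells (400/well) are exposed to compound for 48 or 72 hr at 37 °C, then CellTiter-Glo luminescence is imaged after 10 min at room temperature.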
NPR1 antag cnf = Natriuretic polypeptide receptor (hNpr1) antagonism - Confirmation | actives 76% (n = 1,400) | shares compounds with NPR1 antag | Potency, µM (series often up to 57.6 µM), for the others: at the top dose activity change, negative = inhibition, hits mostly inhibitors | HEK293 hNpr1 cGMP GloSensor luminescence, ANP-stimulated; calls by dose curve; also: nearly all actives have a fitted effect of over 70% in size
NPR2 antag = Natriuretic polypeptide receptor (hNpr2) antagonism - Subtype selectivity assay; shares compounds with NPR1 antag; HEK293 hNpr2 GloSensor cGMP luminescence, CNP-stimulated; Potency, µM (series often up to 57.6 µM), inactives show top-dose activity change, negative = inhibition, hits mostly inhibitors; actives 67% (n = 1,400); AID 1347046, 2019; calls by dose curve; also: nearly all actives have a fitted effect of over 70% in size
FLuc inh counter = Natriuretic polypeptide receptor (hNpr1) antagonism - Confirmation firefly luciferase (FLuc) inhibition counterscreen | shares compounds with NPR1 antag | purified FLuc enzyme, luminescence, Km substrate | Potency, µM (doses to about 57.6 µM), for the others: top-dose activity change, negative = inhibition, actives largely listed as inhibitors | actives 0.7% (n = 1,400); also: 0% is about no effect
GloSensor cGMP = Natriuretic polypeptide receptor (hNpr1) antagonism - Counterscreen GloSensor control cell line | AID 1347051, 2019 | Potency, µM (doses to about 57.6 µM), for the others: at the highest dose activity change, negative = inhibition, actives largely listed as inhibitors | shares compounds with NPR1 antag | HEK293 GloSensor cGMP, SNP-stimulated, luminescence | actives 69% (n = 1,400); calls by dose curve; also: % is scaled to controls: 0 for no effect and ±100 for the full control effect; nearly all actives have a fitted effect of over 70% in size
Active calls of the source: *; i = inactive; ? = inconclusive; · = no result given; [ ] = another dose, or the depositor's remark. Unless noted, calls follow the shape of the dose curve; as a rule, active = well fitted curve in the direction sought with a large enough effect; inconclusive = small, poorly fitted or top-dose-only effect, or another doubt; inactive = no such curve, though single readings can be large; an effect the other way counts as inactive or inconclusive. Potency is read from the fitted curve at half-maximal effect.

SMILES | NPR1 antag | HEK cytotox | HEK293 viab | SNCA expr inhib | FLuc inh | 3T3 cytotox | NPR1 antag cnf | NPR2 antag | FLuc inh counter | GloSensor cGMP
c1csc(CN2Cc3[nH]cnc3C[C@H]2c2nc(-c3ccncc3)no2)c1 | -27.8%[70.6 µM] | ? | 6.4%[87.6 µM] | 95.4%[87.6 µM] | i | ? | · | · | · | ·
O=C(Nc1ccc(Cl)nc1)c1ccn2nccc2c1 | -20.2%[70.6 µM] | -1.8%[172 µM] | 8.0%[87.6 µM] | 13.0%[87.6 µM] | i | -6.7%[138 µM] | · | · | · | ·
CC(C)NC(=O)N1CCCC(Cn2c(C3CC3)nc3cccnc32)C1 (configuration not stated) | -1.9% | 13.5% | 9.0% | 18.3% | i | -19.6% | · | · | · | ·
COc1cccc(C(=O)NC2CCN(C(=O)c3ccc(-c4ccccc4OC)cc3)CC2)c1 | · | ? | 8.5%[12.5 µM] | 0.6% | · | ? | · | · | · | ·
O=C(Cc1cccnc1)N1CCC(N2CC(OCC3CC3)C23CCCCC3)CC1 (configuration not stated) | 2.2% | -7.3% | -2.9% | -11.8% | i | -21.1% | · | · | · | ·
O=C(Nc1ccc(F)c(F)c1)c1cc2n(n1)CC(c1ccc(Br)cc1)OC2 (configuration not stated) | ? | ? | 16.3% | 6.3% | i | ? | 24.3µM* | ? | 0.4% | ?
Cc1ccc(C(=O)N2CCN(C(=O)c3nnn4c3COC(c3ccc(Cl)cc3)C4)CC2)c(C)c1 (configuration not stated) | ? | ? | -24.7% | -22.4% | i | ? | 21.7µM* | 24.3µM* | 1.8% | 21.7µM*
Cc1ccc(C)c(-c2cc3c(=O)n(CCNC(=O)c4cccc(F)c4)ccn3n2)c1 | -9.3% | ? | -12.5% | -20.0% | i | ? | · | · | · | ·
N#Cc1cccc(CN2CCOC[C@H]2c2ncc(-c3ccc(Cl)s3)[nH]2)c1 | 28.2µM* | ? | -10.8%[87.6 µM] | 3.5%[87.6 µM] | i | ? | 39.6µM* | ? | -1.9%[86.2 µM] | ?
COc1ccc(C2Cn3nnc(C(=O)N4CCN(C(=O)c5cc(F)ccc5F)CC4)c3CO2)cc1 (configuration not stated) | ? | ? | -1.9% | -9.9% | i | -26.6% | 19.3µM* | 19.3µM* | 4.0% | 19.3µM*
c1ccc(Nc2cc3c(cn2)CN(Cc2c[nH]c4ccccc24)CCN3)cc1 | ? | ? | ? | -23.5%[87.6 µM] | i | 25.1µM* | 11.1µM* | 6.27µM* | -24.7%[86.2 µM] | ?
C[S+](=O)([O-])c1cccc(CN2CC(COc3ccccc3)C3(C2)CN(c2ccccc2)C3)c1 (configuration not stated) | -20.2% | ? | -13.4% | ? | i | -25.3% | · | · | · | ·
O=C(NC1C[C@H]2CC[C@@H](C1)N2C(=O)CC1CCCC1)c1ccncc1 (some centres not stated) | 1.1% | 0.5% | -4.4% | -11.4% | i | -0.6% | · | · | · | ·
CN1[C@@H](CCC(=O)NCc2cccs2)CNC(=O)[C@@H]2[C@H]1CCN2CC1CC1 | 4.6%[70.6 µM] | -11.3%[172 µM] | -0.2%[87.6 µM] | -26.5%[87.6 µM] | i | -17.6%[174 µM] | · | · | · | ·
COC1CCN(C(=O)Cc2c[nH]c3ncc(-c4ccccc4)cc23)CC1 | -3.0%[70.6 µM] | -1.3%[172 µM] | -11.4%[87.6 µM] | -21.6%[87.6 µM] | ? | ? | · | · | · | ·
CCCCNC(=O)CC(c1cccc(OC)c1OC)c1c[nH]c2ccccc12 (configuration not stated) | -18.7% | ? | -17.7% | ? | i | ? | · | · | · | ·
Cc1ccc(OCCC2CCN(C(=O)Cc3ccsc3)C2)cc1 (configuration not stated) | ? | ? | -0.8% | -13.4% | i | ? | · | · | · | ·
CCC(NC(=O)c1cc(COc2ccccc2F)[nH]n1)c1ccncc1 (configuration not stated) | -14.0% | -20.0% | 0.8% | 1.9% | i | -19.4% | · | · | · | ·
COC(=O)c1ccc(NC(=O)N2CC(Oc3cccc(-c4nc(C)no4)c3)C2)cc1 | 12.6µM* | ? | -4.1% | 1.5% | i | ? | 24.3µM* | 24.3µM* | -1.3% | 24.3µM*
O=C(NCCc1ccccc1F)C1CCc2nnc(C3CCN([S+](=O)([O-])c4ccccc4Cl)CC3)n21 (configuration not stated) | · | 1.2% | -11.8% | 1.6% | · | -14.6% | · | · | · | ·
COc1ccc(C2Cn3nnc(-c4nc(C(C)(C)C)no4)c3CO2)cc1 (configuration not stated) | ? | ? | 5.3% | ? | i | ? | 21.7µM* | ? | 0.5% | -18.4%
Brc1ccc(CN2CCC(c3nc4ccncc4[nH]3)C2)cc1 (configuration not stated) | 11.2µM* | ? | 2.0% | -22.4% | i | ? | 24.3µM* | 21.7µM* | -1.1% | ?
COc1ccc(NC(=O)c2cccc3c2CCN3C(=O)c2ccc(F)cc2)c(OC)c1 | 17.8µM* | 31.6µM* | -22.4% | ? | i | ? | 24.3µM* | 24.3µM* | -11.9% | 21.7µM*
O=C(Nc1ccc(F)cc1)C1CCc2nc(N3CCN(C(=O)C4CCC4)CC3)sc2C1 (configuration not stated) | 3.55µM* | 10µM* | ? | -5.2% | i | ? | 7.69µM* | 10.9µM* | -20.2% | 9.68µM*
